# From PubChem BioAssay AID652106 (National Center for Advancing Translational Sciences (NCATS), 2013)
# In all, about 370,000 compounds went through this assay and about 500 (0.14%) were called active. A call without a number means that no potency is given here. Not shown: some 2% with an inconclusive outcome. Calls follow the shape of the dose curve; as a rule, active = well fitted activation curve with a large enough effect; inconclusive = small, poorly fitted or top-dose-only effect; inactive = no such curve, though single readings can be large or run the other way. This excerpt belongs to a sample that is enriched for actives.
# Test: qHTS of alpha-syn Inhibitors; also: nearly all actives have a fitted effect of over 65% in size
# Conditions: Yeast expressing alpha-synuclein, BacTiter-Glo, 24 h; Potency: growth rescue; series mostly up to 46.1 µM
# Procedure, shortened: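 Galactose-induced alpha-syn yeast (OD600=0.02, raffinose-pregrown) + pinned cpd, 24 hr, 30 deg C; growth by BacTiter-Glo luminescence. Growth restoration scores as activation.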
# Potency is read from the fitted curve at half-maximal effect.
row,Compound,Potency
1,COc1ccc(/C=C/c2ccccn2)cc1OC,inactive
2,OCC(O)C(O)C(O)C(O)C=Nc1ccc(/C=C/c2ccnc3ccccc23)cc1 (centres undefined),inactive
3,Cc1ccc(C=O)cc1Cl,inactive
4,CCOC(=O)/C(=C\c1ccc([N+](=O)[O-])cc1)C(=O)c1cc(C(C)=O)c(Nc2ccccc2)s1,inactive
5,Cc1ccc(C)c(N2CCN(C(=O)Cn3ncn4cccc4c3=O)CC2)c1,inactive
6,CCC(CC)C(=O)N1CCc2cc(OC)c(OC)cc2C1COc1ccc(F)cc1 (centres undefined),inactive
7,COc1ccc(CN2CCc3nc(Nc4ccccc4)ncc3C2)c(OC)c1OC,inactive
8,COc1ccc(-c2ccc(CN3C(CC(C)C)C(=O)N(Cc4cn(CC5CCCCC5)nn4)CCS3(=O)=O)cc2)cn1 (centres undefined),inactive
9,O=C(Nc1ccc(Cl)cc1)c1cnn2c1NC(=C1CC1)C=C2C(F)F,inactive
10,OC[C@@H]1O[C@H](n2cnc3c(SCc4ccccc4)ncnc32)[C@H](O)[C@H]1O,inactive
11,CN(C)c1ccc(C=Nc2ccc(/C=C/c3ccnc4ccccc34)cc2)cc1,inactive
12,COc1cc2nc(Cl)nc(NC3CC3)c2cc1OC,inactive
13,Cc1nn(-c2ccc(F)cc2)c(-n2cccc2)c1C(=O)N1CCN(c2ccccc2)CC1,inactive
14,C=C1C=C(C)n2ncc(C(=O)Nc3ccccc3O)c2N1,inactive
15,O=C1CSC2(C(=O)N(Cc3ccccc3)c3ccccc32)N1c1cccc(F)c1 (centres undefined),inactive
16,CC(C)c1cccc(C(C)C)c1Nc1cn[nH]c1,3.98 µM (active)
17,Cc1ccc(C)c(N2CCN(C(=O)CCc3nc(-c4cccc(C(F)(F)F)c4)no3)CC2)c1,inactive
18,O=C(CSc1ccccc1)Nc1cccc(S(=O)(=O)N2CCOCC2)c1,inactive
19,CCCS(=O)(=O)Nc1cccc(-c2cn3ccsc3n2)c1,inactive
20,CN(C)Cc1cn(-c2ccccc2)nc1-c1ccccc1,inactive
21,COc1ccc(-c2c(C)c3ccc(O)c(CN4CCCC4)c3oc2=O)cc1OC,inactive
22,CC(=O)c1ccc[n+](C(C)CCC(C)[n+]2cccc(C(C)=O)c2)c1 (centres undefined),inactive

row,Compound,Potency
1,C(=Nc1ccc(/C=C/c2ccnc3ccccc23)cc1)c1cc2c3c(c1)CCCN3CCC2,inactive
2,CCc1ccccc1NC(=O)c1cnn(-c2ccc(F)cc2)c1C1CCNCC1,inactive
3,CCOC(=O)c1c(NC(=O)c2ccc(S(=O)(=O)N3CCCC(C)C3)cc2)sc2c1CCN(C(C)C)C2 (centres undefined),inactive
4,O=C(Nc1ccccc1)c1ccccc1OCc1ccccc1,inactive
5,Oc1ccc(Br)cc1C1C=C(c2ccc3c(c2)OCO3)NC(c2ccc(Cl)cc2)N1 (centres undefined),inactive
6,Cc1c(CCO)sc[n+]1CC(=O)c1ccc2ccccc2c1,inactive
7,COc1ccc(CNc2nc(-c3ccc(Cl)cc3)nn2S(=O)(=O)c2ccc(C)cc2)cc1,inactive
8,CC(=O)c1cccc(-c2ccc(CN3C(CC(C)C)C(=O)N(Cc4cn(CC5CCCCC5)nn4)CCS3(=O)=O)cc2)c1 (centres undefined),inactive
9,CCN(CC)c1ccc(S(=O)(=O)N2CCCCC2)cc1NC(=O)C1=COCCO1,inactive
10,O=C(COc1ccccc1)Nc1nonc1NC(=O)COc1ccccc1,inactive
11,CCc1ccc(NC(=O)CCS(=O)(=O)c2cc3c(cc2Cl)NC(=O)CO3)cc1,inactive
12,COc1ccc(OC)c(Nc2nc(-c3ccc(O)c(O)c3)cs2)c1,11.2 µM (active)
13,CC(C)(C)c1ccc(C(=O)C[n+]2cccc3cc(Cl)ccc32)cc1,inactive
14,COc1ccc(CNC(=O)CSc2nc3ccccc3nc2Cc2ccccc2)cc1,inactive
15,Nc1ncnc2c1c(I)cn2[C@@H]1C[C@H](N)[C@@H](O)[C@H]1O,inactive
16,CN(Cc1ccccc1)c1ccc(/C=C/c2ccnc3ccccc23)cc1,inactive
17,CCOC(=O)c1ccc(NC(=O)C2CCN(S(=O)(=O)c3ccc4c(c3)CCCC(=O)N4)CC2)cc1,inactive
18,Cc1cccc(N(C)C(=O)CS(=O)(=O)c2cccc3nsnc23)c1,inactive
19,c1ccc(Cn2nnc3c(N4CCCCC4)ncnc32)cc1,inactive
20,CCc1sc(C(=O)N2CCN(CC(=O)Nc3cccc(F)c3)CC2)cc1C,25.1 µM (active)
21,CCC1(C)CC(=O)NC1=O (centres undefined),inactive
22,CC(C)CC(=O)NC(=S)NNC(=O)c1cccc([N+](=O)[O-])c1,17.8 µM (active)

row,Compound,Potency
1,COC(=O)C1=C(C(=O)OC)[C@@H]2N(Cc3ccccc3)c3ccccc3[C@@]23C[C@@H](C(=O)OC)N(S(=O)(=O)c2ccc(C(F)(F)F)cc2)C3=N1,inactive
2,OCc1cnc(SCc2ccc(F)cc2)n1Cc1ccc(F)cc1,inactive
3,COc1ccc(N2C(=O)CS(=O)(=O)C23C(=O)N(Cc2ccc(C)cc2)c2ccccc23)cc1Cl (centres undefined),inactive
4,C(=Nc1ccc(/C=C/c2ccnc3ccccc23)cc1)Nc1ccc(/C=C/c2ccnc3ccccc23)cc1,inactive
5,COc1cc(OC)c(/C=C/c2ccnc3ccccc23)c(OC)c1,inactive
6,COCc1cccc(-c2csc(C(O)c3ccc(F)cc3)n2)c1 (centres undefined),inactive
7,CN(C)c1ccc(/C=C/c2sc3ccccc3[n+]2C)cc1,inactive
8,COc1ccc(Cl)cc1C(=O)NNC(=S)NC(=O)/C=C/c1ccco1,3.55 µM (active)
9,Cc1cc(C)c2oc(-c3cccc(NC(=O)c4cccc(F)c4)c3C)nc2c1,inactive
10,Nc1ccc2nn(-c3ccc(Cl)cc3)nc2c1,inactive
11,Oc1ccc(Cl)cc1C1C=C(c2ccc3c(c2)OCO3)NC(c2c(F)cccc2Cl)N1 (centres undefined),inactive
12,CSc1ccc(C2C(C(=O)Nc3ccccc3)=C(C)Nc3nc4ccccc4n32)cc1 (centres undefined),inactive
13,CC1(C)C=Cc2c(ccc(C(=O)/C=C/c3ccccc3)c2O)O1,inactive
14,CCN(CC)c1nc(C#N)nc(OC)n1,inactive
15,Oc1ccc(Cl)cc1C1C=C(c2ccc3c(c2)OCO3)NC(c2ccc(F)c(Br)c2)N1 (centres undefined),inactive
16,O=C(CN1C(=O)COc2ccc(S(=O)(=O)N3CCCCCC3)cc21)N1CCN(c2cccc(C(F)(F)F)c2)CC1,inactive
17,CCN1CCN(c2ccc(/C=C/c3ccnc4ccccc34)cc2)CC1,inactive
18,COc1ccc(-c2nc3c(c(SCC(=O)Nc4ccc(C(=O)O)cc4)n2)Cc2ccccc2O3)cc1,inactive
19,COc1ccc(-c2nc(=N)sn2-c2ccccc2)cc1,inactive
20,COc1ccc(CCn2c3c(c(=O)[nH]c2=S)CN(C(C)C)CN3)cc1OC,inactive
